According to PubChem BioAssay (Tox21):
“And” between values parts separate entries of the source, which are not always exact repeats. Identical values can stand only once. Records with an inconclusive call do not appear. Some structures have more than one record in an assay (separate samples or runs), and their calls can disagree. The source made the active and inactive calls. Unless noted, the call rests on the fitted dose curve; in most records, active means well fitted curve in the direction sought with a large enough effect in the repeat runs; inconclusive means weak or mixed curves; inactive means no such curve, though single readings can be large; an effect the other way counts as inactive or inconclusive.

Key:
[1] = qHTS assay to identify small molecule antagonists of the glucocorticoid receptor (GR) signaling pathway - cell viability counter screen (AID 720693); further: nearly all actives have a fitted effect of over 55% in size; further: potency means the concentration at half of the fitted maximal effect
[2] = qHTS assay for identifying genotoxic compounds that show differential cytotoxicity against isogenic chicken DT40 cell lines with known DNA damage response pathways - wild type cell line (AID 743012); further: nearly all actives have a fitted effect of over 60% in size; further: potency means the concentration at half of the fitted maximal effect
How it was run: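 Luminescent ATP viability signal (CellTiter-Glo, 30 min RT) recorded after wild type DT40 cells were incubated with compounds for 40 h at 37 C/5% CO2.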

[3] = qHTS assay for identifying genotoxic compounds that show differential cytotoxicity against isogenic chicken DT40 cell lines with known DNA damage response pathways - Rev3 mutant cell line (AID 743014); further: nearly all actives have a fitted effect of over 55% in size; further: potency means the concentration at half of the fitted maximal effect
[4] = qHTS assay to identify small molecule antagonists of the androgen receptor (AR) signaling pathway - cell viability counter screen (AID 743033; further: nearly all actives have a fitted effect of over 45% in size; further: potency means the concentration at half of the fitted maximal effect)
[5] = molecular target: Androgen receptor (Homo sapiens) (UniProt P10275); assay: qHTS assay to identify small molecule antagonists of the androgen receptor (AR) signaling pathway (AID 743035; active means well fitted inhibition curve with a large enough effect in the signal ratio in the repeat runs, not every such curve was filed as active; the % refers to the signal ratio; further: potency means the concentration at half of the fitted maximal effect)
Androgen receptor (Homo sapiens), sequence (P10275 whole entry, looked up): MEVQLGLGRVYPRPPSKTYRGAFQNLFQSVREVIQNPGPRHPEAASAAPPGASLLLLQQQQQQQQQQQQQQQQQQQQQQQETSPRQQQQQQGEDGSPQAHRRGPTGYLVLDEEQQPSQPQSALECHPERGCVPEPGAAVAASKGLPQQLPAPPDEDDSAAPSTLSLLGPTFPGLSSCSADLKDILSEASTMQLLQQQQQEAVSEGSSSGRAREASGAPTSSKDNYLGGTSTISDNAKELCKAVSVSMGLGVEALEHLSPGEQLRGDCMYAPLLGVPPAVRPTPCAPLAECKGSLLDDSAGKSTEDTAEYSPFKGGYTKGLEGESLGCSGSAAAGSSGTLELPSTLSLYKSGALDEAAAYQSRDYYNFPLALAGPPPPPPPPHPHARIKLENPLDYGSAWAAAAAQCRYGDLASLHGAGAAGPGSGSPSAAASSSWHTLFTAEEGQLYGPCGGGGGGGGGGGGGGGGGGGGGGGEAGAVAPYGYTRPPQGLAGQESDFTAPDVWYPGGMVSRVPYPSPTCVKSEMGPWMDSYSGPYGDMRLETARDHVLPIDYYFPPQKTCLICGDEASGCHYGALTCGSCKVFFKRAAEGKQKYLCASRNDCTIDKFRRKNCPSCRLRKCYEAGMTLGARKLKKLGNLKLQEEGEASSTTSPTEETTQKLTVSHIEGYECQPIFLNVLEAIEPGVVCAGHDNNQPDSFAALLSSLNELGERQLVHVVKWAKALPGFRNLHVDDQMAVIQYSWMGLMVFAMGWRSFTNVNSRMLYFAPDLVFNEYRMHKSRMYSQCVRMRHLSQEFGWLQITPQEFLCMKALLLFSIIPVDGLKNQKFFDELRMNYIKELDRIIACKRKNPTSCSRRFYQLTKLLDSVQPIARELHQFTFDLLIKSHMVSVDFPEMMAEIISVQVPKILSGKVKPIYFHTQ
How it was run: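 Quantitative HTS of the Tox21 10K library used HEK293 AR-UAS-bla cells stimulated with R1881 alongside compound for 16 h at 37C, followed by beta-lactamase FRET detection (LiveBLAzer B/G, 2 h, RT).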

[6] = molecular target: Androgen receptor (Homo sapiens) (UniProt P10275); assay: qHTS assay to identify small molecule agonists of the androgen receptor (AR) signaling pathway using the MDA cell line (AID 743040; further: nearly all actives have a fitted effect of over 20% in size)
How it was run: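 Luciferase agonist assay: 16 h compound exposure at 37C without CO2 in MDA-kb2 AR-luc cells, whose MMTV promoter responds to both AR and GR. Luminescence measured after 30 min room-temperature incubation with ONE-Glo.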

[7] = qHTS assay to identify small molecule antagonists of the androgen receptor (AR) signaling pathway using the MDA cell line - cell viability counter screen (AID 743041; further: nearly all actives have a fitted effect of over 45% in size; further: potency means the concentration at half of the fitted maximal effect)
How it was run: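 Viability read by CellTiter-Fluor fluorescence in the same wells as the antagonist screen, added after 15.5 h of a 16 h, 37C exposure. Human breast carcinoma MDA-kb2 AR-luc cells, compounds co-dosed with agonist R1881.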

[8] = molecular target: Androgen receptor (Homo sapiens) (UniProt P10275); assay: qHTS assay to identify small molecule antagonists of the androgen receptor (AR) signaling pathway using the MDA cell line (AID 743042; further: nearly all actives have a fitted effect of over 55% in size; further: potency means the concentration at half of the fitted maximal effect)
How it was run: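 Antagonist mode: compounds plus R1881 agonist added to MDA-kb2 AR-luc cells, incubated 16 h at 37C. Luciferase reporter luminescence quantified, with multiplexed CellTiter-Fluor readout for cell viability.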

[9] = qHTS assay for identifying genotoxic compounds that show differential cytotoxicity against isogenic chicken DT40 cell lines with known DNA damage response pathways - Rad54/Ku70 mutant cell line (AID 743015); further: nearly all actives have a fitted effect of over 60% in size; further: potency means the concentration at half of the fitted maximal effect
[10] = molecular target: Androgen receptor (Homo sapiens) (UniProt P10275); assay: qHTS assay to identify small molecule agonists of the androgen receptor (AR) signaling pathway (AID 743036; active means well fitted activation curve with a large enough effect in the signal ratio in the repeat runs, with a control signal flat, not every such curve was filed as active; the % refers to the signal ratio)
How it was run: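 Activation was read as beta-lactamase FRET signal from LiveBLAzer B/G substrate, added for 2 h at room temperature. Before that, GeneBLAzer AR-UAS-bla GripTite (HEK293) cells had 16 h compound exposure at 37C.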

Measured: Potency

CCCCCCCCCCCCc1ccccc1O
inactive: [6] | [7]
active: [1] 21.6 µM and 21.9 µM | [2] 12 µM and 30.6 µM | [3] 7.59 µM and 24.3 µM | [4] 24.2 µM and 38.9 µM | [5] 21.6 µM | [8] 54.5 µM

O=S(=O)(O)c1ccc2nc(-c3ccccc3)[nH]c2c1
active: [1] 20.8 µM | [9] 58.2 µM
inactive: [4] | [7]
inactive and 46.2 µM (active): [2]

CCOc1ccccc1C(N)=O
not listed: [9]
inactive: all other assays above

CC(C)CCOCc1ccccc1
not listed: [9]
inactive: all other assays above

CC[C@H]1CN2CCc3cc(OC)c(OC)cc3[C@@H]2C[C@@H]1C[C@H]1NCCc2cc(OC)c(OC)cc21
active: [1] 4.92 µM | [2] 18.8 nM and 24.4 nM | [3] 23.7 nM and 19.4 nM | [9] 23.7 nM and 21.8 nM | [7] 6.88 µM

CCC[C@H](N[C@@H](C)C(=O)N1[C@H](C(=O)O)C[C@@H]2CCCC[C@@H]21)C(=O)OCC
inactive: [1] | [2] | [3] | [4]

Cc1cccc([N+](=O)[O-])c1C(=O)O
inactive: [1] | [2] | [3] | [4] | [7]

Oc1ccc(Cl)cc1Cc1cc(Cl)ccc1O
active: [1] 39.6 µM and 34.7 µM | [2] 23.7 µM and 39.3 µM and 21.7 µM | [3] 16.8 µM and 31.2 µM and 10.9 µM | [4] 19.8 µM and 11 µM | [8] 27.8 µM and 38.6 µM
inactive: [10] | [6] | [7]

CCn1c2ccccc2c2cc(N)ccc21
active: [2] 61.1 µM | [3] 21.7 µM
inactive: [1] | [4] | [7]

COc1cc(C(=S)N2CCOCC2)ccc1O
inactive: [1] | [2] | [3] | [4] | [6] | [8]

O=C(O)CP(=O)(O)O
inactive: [1] | [2] | [3] | [4] | [7]

COC(=O)/C=C/c1ccccc1
inactive: [1] | [2] | [4]

CNC1(C)C2CCC(C2)C1(C)C (stereo not given)
inactive: [1] | [2] | [3] | [4] | [7]

CC(C)(C)c1cc(C(C)(C)C)c(O)c(C(C)(C)C)c1
inactive: [1] | [2] | [3] | [4] | [7]

O=C(Oc1ccccc1)c1ccccc1O
inactive: [1] | [2] | [3] | [4]

CCC(=O)/C=C/C1C(C)=CCCC1(C)C (stereo not given)
inactive: [1] | [2] | [3] | [4] | [7]

NC12CC3CC(CC(C3)C1)C2
inactive: [1] | [2] | [9] | [4] | [7]

Cc1occc(=O)c1OC(=O)C(C)C
inactive: [1] | [2] | [9] | [4] | [7]

NCCCCCC(=O)O
inactive: [1] | [2] | [9] | [4] | [7]

Nc1ccc2cc3ccccc3cc2c1
inactive: [1] | [2] | [4]

CCN(CC)C(=O)Nc1ccc(OCC(O)CNC(C)(C)C)c(C(C)=O)c1 (stereo not given)
not listed: [4] | [9]
inactive: all other assays above

CC(C)(O)CCC(C)(C)O
inactive: [1] | [2] | [3] | [4] | [6] | [8]

CCCN[C@H]1CCc2nc(N)sc2C1
inactive: [1] | [2] | [3] | [4] | [7]

O=C(O)c1cc(Cl)cc(Cl)c1
inactive: [1] | [2] | [3] | [4]

Nc1nc2ccccc2[nH]1
inactive: [1] | [2] | [3] | [4] | [7]

CC1COc2c(N3CCN(C)CC3)c(F)cc3c(=O)c(C(=O)O)cn1c23 (stereo not given)
inactive: [1] | [2] | [3] | [4]

CN1C(=O)c2ccc([N+](=O)[O-])cc2C1=O
not listed: [9]
inactive: all other assays above

CCC(C)(Oc1ccc(C2(c3ccc(OC(C)(CC)C(=O)O)cc3)CCCCC2)cc1)C(=O)O (stereo not given)
not listed: [9]
inactive: all other assays above

CCN1CCCC1CNC(=O)c1cc(S(=O)(=O)CC)c(N)cc1OC (stereo not given)
inactive: [1] | [2] | [3] | [4] | [7]

CCN(CC)CCOc1ccc(/C(=C(\Cl)c2ccccc2)c2ccccc2)cc1
active: [2] 1.19 µM and 140 nM | [3] 422 nM and 24.8 nM | [9] 1.68 µM and 44.2 nM | [4] 15.8 µM
inactive: [8]

CC[C@@H](N)CO
inactive: [2] | [3] | [9] | [4] | [7]

Nc1ccc(O)cc1
inactive: [4] | [10] | [6]
active: [1] 15.1 µM and 25.5 µM | [7] 29.8 µM and 48.6 µM and 56.6 µM | [8] 5.96 µM and 12.2 µM and 25.3 µM

CC1=CC(=O)c2ccccc2C1=O
active: [2] 21.1 µM and 13.7 µM | [3] 23.7 µM and 12.2 µM
inactive and 30.6 µM (active): [8]
inactive: [5] | [6]
inactive and 21.9 µM (active): [4]

CCCNC(C)C(=O)Nc1ccccc1C (stereo not given)
inactive: [1] | [2] | [4] | [7]

CCC(CO)(CO)COCC(CC)(CO)CO
inactive: [1] | [2] | [4]

COc1ccc(CCN2CCC(Nc3nc4ccccc4n3Cc3ccc(F)cc3)CC2)cc1
active: [2] 5.96 µM and 7.01 µM | [3] 7.5 µM and 6.25 µM | [9] 8.41 µM and 8.82 µM | [4] 21.3 µM and 6.3 µM | [7] 39.4 µM

CN(C)c1ccc2nc3ccc(=[N+](C)C)cc-3sc2c1
active: [2] 473 nM and 2.34 µM and 686 nM | [3] 750 nM and 587 nM and 686 nM | [9] 422 nM and 262 nM and 386 nM | [4] 1.87 µM and 3.09 µM | [7] 5.96 µM and 11.7 µM and 17.2 µM

C[N+]1([O-])CCOCC1
inactive: [2] | [3] | [9] | [4] | [7]

COc1ccc(Cc2cnc(N)nc2N)cc1OC
not listed: [2] | [3] | [9]
inactive: all other assays above
